Test results: PubChem BioAssay AID1159580 (chemical genetic matrix, 2015)
About 2,000 (36%) of roughly 5,500 compounds were called active. Not shown: some 18% with an inconclusive outcome. Cut-off read from the data, not from the text of the source: active = normalized growth mostly below about 0.91 (no sharp cut-off); inconclusive = no clear call, values can overlap the other calls; inactive = mostly above about 0.92. This is one part of the list.

Experiment: chemical genetic growth profiling, strain panel (AID 1159580);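 note: tested at 20 µM; growth read once vehicle control cultures reached saturation at 30 °C; 1 = growth at the plate median or of vehicle wells; lower values mean less growth of the strain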
Conditions: S. cerevisiae deletion strains, growth OD
[1] = locus YAL040C, strain CLN3, stronger effect = lower value
[2] = locus YDR363W, strain ESC2, stronger effect = lower value
[3] = locus YER002W, strain NOP16, stronger effect = lower value
[4] = locus YNL175C, strain NOP13, stronger effect = lower value
[5] = locus YNL197C, strain WHI3, stronger effect = lower value
[6] = locus YNL224C, strain SQS1, stronger effect = lower value
[7] = locus YOR083W, strain WHI5 (second series), stronger effect = lower value

Measured: normalized growth

O=C(O)[C@H]1NCCC[C@H]1C(=O)O
inactive: [1] 1.06 | locus YCL061C, strain MRC1 (second series), stronger effect = lower value 0.986 | locus YDR150W, strain NUM1, stronger effect = lower value 1.01 | [2] 0.991 | [3] 0.993 | locus YMR263W, strain SAP30, stronger effect = lower value 0.99 | locus YMR307W, strain GAS1, stronger effect = lower value 0.991 | locus YNL128W, strain TEP1, stronger effect = lower value 0.994 | [4] 1 | [5] 0.982 | [6] 0.999 | [7] 0.984 | locus YPL055C, strain LGE1, stronger effect = lower value 1 | locus YPL241C, strain CIN2, stronger effect = lower value 0.996

N[C@@H](CS(=O)O)C(=O)O
inactive: [1] 0.98 | [2] 1.01 | [3] 0.98 | locus YGR078C, strain PAC10, stronger effect = lower value 1.01 | locus YGR229C, strain SMI1, stronger effect = lower value 0.954 | [4] 0.987 | [5] 1.02 | [6] 1.02 | [7] 1.02
